Measured values from PubChem BioAssay (NCATS).
Active and inactive are the calls of the source. A call without a number means that no potency is given here. Calls come from the whole dose curve; as a rule, active = well fitted cell-killing curve with a large enough effect; inconclusive = small, poorly fitted or top-dose-only effect, or effect the other way; inactive = flat fitted curve, though single readings scatter.

Experiment: MultiTox-Fluor Cytotoxicity Assay - LYMP1-003 - Dead Cells (AID 961);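 note: cells exposed to compound for 16 h at 37 °C; nearly all actives have a fitted effect of over 70% in size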
Settings: LYMP1-003 lymphoblastoid cells, dead-cell protease fluorescence; series mostly up to 92.2 µM
From the text: NIH Chemical Genomics Center [NCGC]
NIH Molecular Libraries Screening Centers Network [MLSCN]
National Institutes of Environmental Health Sciences [NIEHS]
National Toxicology Program [NTP]
We have developed a 1536-well cell-based assay for quantitative high throughput screening (qHTS) against a number of cell lines to determine in vitro cytotoxicity of small molecules. This particular assay uses a human lymphoblastoid cell line (LYMP1-003) purchased from Coriell Institute.
NCGC Assay Protocol Summary:
The MultiTox-Fluor Cytotoxicity Assay (Promega) is a homogeneous method to simultaneously measure the relative number of live and dead cells in culture by detecting changes in cell membrane integrity. There are two fluorogenic peptide substrates in the assay reagent. Viable cells are determined when the cell-permeant substrate (GF-AFC) enters the cell and is cleaved by protease from live cells resulting in liberated fluorophore. This live-cell protease activity restricted to viable cells is proportional to cell number. The dead cells are determined by using fluorogenic cell-impermeant peptide substrate (bis-AAF-R110) which cleaved by dead cell proteases leaking from damaged cell membrane.
Using the MultiTox-Fluor Cytotoxicity Assay, the relative number of dead cells was measured in the lymphoblastoid cell line with complete culture medium following compound treatment for 16 hours. The assay was performed in opaque black Kalypsys 1536-well plates. In the screen, tetraoctylammonium bromide was used as positive control. Library compounds were measured for their ability to cause acute toxicity in the cell line, as reflected by an increase in dead cell protease activity, in a concentration-dependent manner. Data were normalized to the controls for basal activity (DMSO only) and 100% stimulation (15 uM tetraoctylammonium bromide). AC50 values were determined from concentration-response data modeled with the standard Hill equation.
qHTS protocol for MultiTox-Fluor Cytotoxicity assay
[Step] [Parameter] [Value] [Description]
1. Reagent; 5 uL; 2500 lymphoblastoid cells/well
2. Time; 5 hr; 37 C incubation
4. Controls; 23 nL; Tetraoctylammonium bromide 6.4pM to 92 uM
5. Time; 16 hr; 37 C incubation
6. Reagent; 5 uL; MuliTox-Fluor Assay reagent
7. Time; 60 min; Room Temperature
8. Detection; dead-cell fluorescence (Ex/Em=485/520); EnVision plate reader
Keywords: cytotoxicity, lymphoblastoid cell line, fluorescence, NTPHTS, NTPHTS_NCGC, NIEHS, EPA, DSSTox, MLSMR, MLSCN, NIH Roadmap, qHTS, NCGC
For `c1ccc(NNc2ccccc2)cc1`, the Potency was “inactive”. In the case of `CC(C)(Cl)Cl`, the Potency was “inactive”. For `Nc1cc(Cl)cc(Cl)c1`, the Potency was “inactive”. For `CCC/C=N/O`, the Potency was “inactive”. For `CCCN(CCC)c1c([N+](=O)[O-])cc(C(F)(F)F)cc1[N+](=O)[O-]`, the Potency was “inactive”. In the case of `O=C(O)C(Br)CBr` (stereo not given), the Potency was “inactive”. With `O=C(Cc1ccccc1)OCc1ccccc1` the Potency was “inactive”. With `CN(C)C(=O)Nc1cccc(C(F)(F)F)c1` the Potency was “inactive”. For `CNC(=O)O/N=C/C(C)(C)S(C)=O` (stereo not given), the Potency was “inactive”. In the case of `C=COC(C)=O`, the Potency was “inactive”. In the case of `Nc1ccc(-c2ccc(N)cc2)cc1`, the Potency was “inactive”. In the case of `Nc1cc(Cl)ccc1Cl`, the Potency was “inactive”. In the case of `CCCBr`, the Potency was “inactive”. With `CC(C)CON=O` the Potency was “inactive”. In the case of `c1ccc(P(c2ccccc2)c2ccccc2)cc1`, the Potency was “inactive”. In the case of `C[N+](=O)[O-]`, the Potency was “inactive”. For `CC(C)Br`, the Potency was “inactive”. In the case of `ClC(Cl)c1ccccc1`, the Potency was “inactive”. With `ClC(Br)Br` the Potency was “inactive”. With `ClC(Cl)Br` the Potency was “inactive”. For `O=[N+]([O-])c1cccc(CCl)c1`, the Potency was “inactive”. For `Clc1cccc(Cl)c1Cl`, the Potency was “inactive”. For `ClP(Cl)(Cl)(Cl)Cl`, the Potency was “inactive”. For `N#CC(Cl)(Cl)Cl`, the Potency was “inactive”. With `CCCCCOC(=O)c1ccccc1C(=O)OCCCCC` the Potency was “inactive”. In the case of `CCCCC(CC)COC(=O)c1ccc(C(=O)OCC(CC)CCCC)c(C(=O)OCC(CC)CCCC)c1` (stereo not given), the Potency was “inactive”. For `O=[N+]([O-])c1c(Cl)c(Cl)c(Cl)c(Cl)c1Cl`, the Potency was “inactive”. With `Oc1cc(Cl)c(Cl)c(Cl)c1Cl` the Potency was “inactive”. With `[O-][Cl+2]([O-])O` the Potency was “inactive”. For `O=[N+]([O-])c1ccccc1-c1ccccc1`, the Potency was “inactive”. For `c1ccc(N=NNc2ccccc2)cc1`, the Potency was “inactive”. For `CC(C)(C)OOC(=O)c1ccccc1`, the Potency was “inactive”. For `C=CCc1cc(OC)c2c(c1)OCO2`, the Potency was “inactive”. For `OC[P+](CO)(CO)CO`, the Potency was “inactive”. With `CCN(N=O)C(N)=O` the Potency was “inactive”. In the case of `C=C(Cl)CCl`, the Potency was “inactive”. For `CSSC`, the Potency was “inactive”. For `ClCCOCOCCCl`, the Potency was “inactive”. With `CCCCCCCCCCCOC(=O)c1ccccc1C(=O)OCCCCCCCCCCC` the Potency was “inactive”. With `CN(C)N=O` the Potency was “inactive”.
